A selection: hits, their analogues and other compounds. The true share with any hit is near 0.78%.
PolyA inh: inhibitors of polyadenylation in S. cerevisiae; S. cerevisiae SKY197-pL101 polyadenylation reporter, beta-gal luminescence; efflux-impaired pdr1/pdr3 knockout yeast; score 100 = 6 SD above DMSO; activity score, % at 12 µM; hit rate 0.02% among 300,000;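 active means lowest replicate activity score at least 50, where 100 means six control SD above control mean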;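 further: yeast exposed to compound for 9 h at 30 °C; higher score means more reporter readthrough which indicates perturbed polyadenylation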
PKA-R2B activ: activators of human PKA-R2B complex; activation, % at 11.4 µM; hit rate 0.079% among 340,000; P22694+P31323; PKA-R2B holoenzyme dissociation, Cy5-IP20 fluorescence polarization; R2B truncated from residue 108, S112A mutant; 0% DMSO only, 100% 113 µM cGMP;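 active means activation above a cutoff set at the mean over all compounds plus 3 SD, cut at about 18% in these data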;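 further: higher means more holoenzyme dissociation and a rise in polarization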
V-ATPase pH: regulators of yeast V-ATPase proton transport; S. cerevisiae, pHLuorin cytosolic pH fluorescence; response, % at 10 µM; hit rate 0.37% among 350,000; in the data active means response mostly above about 7.3%, no sharp cut-off; inactive means mostly below about 5.4%; further: actives read high
CR mimetic SO: yeast age-related superoxide inhibition as caloric restriction mimetic; S. cerevisiae aged cells, superoxide DHE fluorescence; active compounds read low; hit rate 0.18% among 330,000; AID 2690; superoxide response (% of plate mean), % at 10 µM;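 active means superoxide response under a set limit, about three screen SD below normal, cut at about 65% in these data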;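 further: yeast aged for seven days with compound at 30 °C before DHE staining; 100% = average MFI of all compound-treated wells on the plate with controls excluded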
PKA-R1A act: PKA-R1A complex activation; AID 504707; PKA-R1A dissociation, Cy5-IP20 fluorescence polarization; scaled: DMSO 0%, 113 µM cGMP 100%; activation, % at 11.4 µM; P00514+P68181; hit rate 0.083% among 340,000;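 active means percent activation above the mean of all tested compounds plus 3 SD, cut at about 19% in these data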;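 further: higher means more PKAc released from R1A so a rise in polarization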
GASC-1 inh: blocks human GASC-1 demethylase activity; GST-JMJD2C(1-420) H3K9me3 demethylation, DELFIA europium; inhibition, % at 2.35 µM; hit rate 0.069% among 330,000; AID 2099;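 active means more than half of a compound's replicate wells show inhibition beyond 50%, single wells judged on their own value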;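 further: signal counts dimethyl H3K9 product captured on neutravidin plate; 0% = median of DMSO wells and 100% = 0.3 times that DMSO median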
Target sequence (Q9H3R0 1-420 limits assumed): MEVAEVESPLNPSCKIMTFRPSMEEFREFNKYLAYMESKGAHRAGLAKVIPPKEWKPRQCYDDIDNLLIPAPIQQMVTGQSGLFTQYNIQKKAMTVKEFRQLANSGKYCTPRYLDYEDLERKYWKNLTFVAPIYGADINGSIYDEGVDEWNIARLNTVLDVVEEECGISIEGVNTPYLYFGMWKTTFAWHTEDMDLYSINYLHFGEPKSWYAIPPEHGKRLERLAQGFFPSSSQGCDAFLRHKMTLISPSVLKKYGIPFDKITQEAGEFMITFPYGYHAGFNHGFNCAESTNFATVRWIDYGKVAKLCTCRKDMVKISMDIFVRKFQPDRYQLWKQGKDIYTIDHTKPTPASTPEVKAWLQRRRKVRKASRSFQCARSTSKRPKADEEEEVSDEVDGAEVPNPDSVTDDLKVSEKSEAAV
Superoxide pick: yeast aging superoxide inhibition, cherry pick confirmation; shares compounds with CR mimetic SO; S. cerevisiae aging, superoxide DHE fluorescence; active compounds read low; superoxide response (% of plate), % at 10 µM; hit rate 1% among 850; AID 434994;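 active means superoxide signal below 65% of the plate average of sample wells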;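 further: cells aged with compound for 7 days at 30 degrees C before staining; 100% equals mean DHE fluorescence of all compound wells on the plate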
DHE fluor count: counter-screen for compounds affecting DHE oxidation and fluorescence in yeast; shares compounds with CR mimetic SO; S. cerevisiae BY4741, flow cytometry; active compounds read low; fluorescence response, % at 10 µM; 850 tested, under 10 active; AID 435000;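 active means fluorescence response below 15%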;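 further: percent of the mean fluorescence averaged over all compound wells on the plate; lower means stronger quenching of DHE signal or ROS scavenging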
Active calls of the source: *; i = inactive; · = no result given.

SMILES | PolyA inh | PKA-R2B activ | V-ATPase pH | CR mimetic SO | PKA-R1A act | GASC-1 inh | Superoxide pick | DHE fluor count
CCNC(=S)NNC(=O)c1csc2c1CCCC2 | -16.8 | -10.5 | 2.4 | 58.4* | -1.2 | -4.9 | 88.0 | 102.9
CCCCCN(C(=O)CCC(=O)OCc1ccccc1Cl)c1c(N)n(CCCC)c(=O)[nH]c1=O | 2.0 | -11.9 | 2.4 | 59.9* | 1.7 | 2.0 | 104.9 | 97.4
Cn1nc(C(=O)N2CCN(c3cccc(Cl)c3)CC2)c2c1-c1ccccc1S(=O)(=O)C2 | -7.5 | -6.2 | 0.6 | 90.7 | 1.1 | -41.2 | · | ·
Cc1ccc(C)c(-n2c(-c3ccc(Br)cc3)csc2=NC(=O)c2ccccc2F)c1 | -10.2 | -9.9 | -2.7 | 52.9* | -7.1 | -8.5 | 106.1 | 90.5
O=C(NNC(=S)NC(=O)c1ccccc1)c1cccnc1 | 19.0 | -5.1 | 0.3 | 91.2 | -11.4 | -11.0 | · | ·
CCOc1ccccc1NC(=O)COC(=O)CC(C)(C)CC1=NS(=O)(=O)c2ccccc2N1 | -6.5 | 0.3 | 6.1 | 58.0* | -2.0 | -1.4 | 105.6 | 109.5
Cc1ccc(S(=O)(=O)Nc2ccc3ccccc3n2)cc1 | -9.2 | · | -2.4 | 100.2 | · | -1.9 | · | ·
CCOc1ccccc1-n1c(SCC(N)=O)nnc1-c1cccnc1 | 16.5 | -0.4 | -1.1 | 107.8 | -4.3 | 3.8 | · | ·
COc1ccc(CNCc2cn(-c3cccc(F)c3)nc2-c2ccc(C)o2)cc1 | -12.3 | -3.0 | -88.0 | 100.1 | -3.9 | 0.1 | · | ·
O=C(CN1CCN(c2ccccn2)CC1)Nc1ccc2ccccc2c1 | -9.6 | -0.7 | -2.5 | 95.1 | -11.1 | 0.9 | · | ·
CCCCNc1ncnc2c1cnn2-c1ccccc1 | 5.6 | -4.6 | 1.9 | 109.5 | -0.3 | 1.9 | 104.7 | 108.0
COc1cc2cc(CCOC(=O)c3ccc(C(F)(F)F)cc3)oc(=O)c2cc1OC | · | -9.0 | -2.0 | 108.5 | 3.8 | -2.3 | · | ·
CCN(Cc1ccncc1)C(=O)c1ccc2c(c1)S(=O)(=O)c1ccccc1C2=O | 3.1 | -2.4 | -5.2 | 105.2 | -0.2 | -0.2 | · | ·
COC(=O)c1ccccc1C(=O)N1CCCC(CNC(=O)c2ccc(F)cc2)C1 (stereo not given) | -2.2 | -3.4 | -1.4 | 91.2 | -4.5 | -5.4 | · | ·
CCn1c(SCC(=O)N2CCN(S(=O)(=O)c3ccccc3)CC2)nnc1-c1cccs1 | -3.7 | -5.5 | 4.2 | 63.2* | 2.1 | -3.5 | 100.8 | 92.1
CC(C)(C)c1ccc(-n2ncc3c2CCCC3NC(=O)c2csnn2)cc1 (stereo not given) | 0.5 | -6.5 | 0.1 | 58.3* | -0.1 | 44.6 | 101.3 | 104.0
CN(C)S(=O)(=O)c1ccc(C(=O)OCn2nnc3ccccc3c2=O)cc1 | -18.7 | 5.2 | -1.8 | 65.2* | -1.7 | -3.2 | 103.2 | 90.7
CCOC(=O)C(=CNc1nc(-c2ccccc2)c(C(=O)Nc2ccc(-c3ccccc3)cc2)s1)C(=O)OCC | 1.1 | -1.4 | -2.4 | 113.5 | -1.8 | -2.8 | · | ·
c1cc2c(cc1CN1CCN(C3CCCCCC3)CC1)OCO2 | 5.5 | -6.1 | 5.5 | 43.7* | -2.5 | -2.4 | 95.0 | 92.9
C=CCOc1ccccc1CN1CCC(Oc2ccc(C(=O)N3CCCC3)cc2)CC1 | -11.9 | 1.2 | -4.8 | 64.8* | 7.1 | -10.9 | 116.8 | 111.2
CC(=O)c1cnc2c(-c3ccccc3)c(-c3ccccc3)nn2c1C | -7.4 | 0.2 | -1.2 | 109.2 | -1.6 | -4.5 | 115.9 | 122.4
Cc1nnsc1-c1c(C(=O)N2CCOCC2)c(C)nn1-c1ccc(Cl)cc1 | 1.7 | 1.8 | 0.8 | 45.7* | -0.2 | 14.3 | 97.7 | 86.7
CC(=O)Nc1ccc(S(=O)(=O)Nc2nc3nc(-c4ccccc4)cc(-c4ccccc4)n3n2)cc1 | -3.0 | -3.2 | 0.0 | 60.2* | 0.5 | 2.7 | 96.0 | 94.3
N#CCCN(Cc1ccccc1)C(=S)NC(=O)c1ccccc1 | 7.3 | -4.3 | 1.7 | 57.2* | -8.6 | 6.3 | 102.0 | 106.5
COc1ccc(-c2nnc(SCC(=O)N3CCOCC3)o2)cc1OC | -4.3 | -3.6 | 0.8 | 132.9 | -0.5 | 24.9 | · | ·
Cc1ccc(CNC(=O)Cc2ccc(-n3c(=O)[nH]c4ccsc4c3=O)cc2)cc1 | 19.8 | -1.2 | -0.3 | 56.4* | 2.7 | 1.1 | 107.7 | 100.5
